Test results: PubChem BioAssay AID588397 (National Center for Advancing Translational Sciences (NCATS), 2011)
Screen size: about 1,300 compounds; about 1,000 (77%) were called active. Not shown: some 7% with an inconclusive outcome. Calls come from the whole dose curve; as a rule, active = well fitted inhibition curve with a large enough effect; inconclusive = small, poorly fitted or top-dose-only effect; inactive = no such curve, though single readings can be large or run the other way. The set was probably picked from earlier hits. This is one part of the list.

Test: qHTS of small molecules that selectively kill Giardia lamblia: Hit Validation.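 Note: viability measured as ATP content by luminescence so killing lowers signal; nearly all actives have a fitted effect of over 65% in size.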
Settings: Giardia lamblia trophozoite viability, dose-response; series mostly up to 38.3 µM; activity change, negative = killing: at the top concentration
Description: Giardia lamblia is a human pathogen afflicting impoverished nations, and the most common cause of outbreaks of diarrhea in the United States. Giardia has been classified by the CDC as a category B bioterrorism organism. The favored anti giardiasis drugs in the US are metronidazole or tinidazole, compounds that have undesirable side effects. Moreover, increasing resistance to drug regimes and recurrence are a concern. It is thus clear that alternative drug treatments are needed.
In a collaboration between the University of Maryland, College Park and the NIH Chemical Genomics Center, a bioluminescence Giardia viability assay based on the trophozoites' ATP content was developed. This assay is suitable for high throughput screening, and miniaturized the assay for compound screening in 1536-well plates. The goal of the project is to screen the Molecular Libraries Small Molecule Repository (MLSMR) for compounds that selectively kill Giardia trophozoites.
NIH Chemical Genomics Center [NCGC]
NIH Molecular Libraries Probe Centers Network [MLPCN]
Assay Submitter (PI): Osnat Herzberg, University of Maryland, College Park, MD.
1. Dispense 2 ul/well media
2. Dispense 23 nl/well compounds
3. Dispense 4 ul/well Giardia trophozoites at a concentration of 100 cells/well
4. Incubate 48 hrs at 37 deg C anaerobically
5. Dispense 4 ul/well ATPLite 1-Step Luminescence assay kit
6. Incubate 15-30 min at room temperature
7. Read luminescence signal on ViewLux plate reader
% is set by controls: 0 for no effect and ±100 for the full control effect; potency is the fitted concentration of half-maximal effect.

| SMILES | Potency | activity change, negative = killing |
| --- | --- | --- |
| O=C(Nc1cccc2ncccc12)c1ccc([N+](=O)[O-])o1 | 0.918 µM (active) |  |
| Cc1ccc(OCC(=O)Nc2nc(C)c(Cl)cc2Cl)c([N+](=O)[O-])n1 | 5.79 µM (active) |  |
| Cc1cc(C)cc(N=c2c([N+](=O)[O-])nn(-c3cccc(Cl)c3)n2O)c1 | 3.26 µM (active) |  |
| CC(CC(=O)Nc1ncc([N+](=O)[O-])s1)c1ccccc1 (centres undefined) | 0.206 µM (active) |  |
| c1ccc2cc3c(NCCN4CCOCC4)ccnc3cc2c1 | 1.83 µM (active) |  |
| C=CCn1c(C)cc(C(=O)COc2ccc(C)nc2[N+](=O)[O-])c1C | 0.46 µM (active) |  |
| Cc1ccc(C(=O)Nc2ncc([N+](=O)[O-])s2)cc1 | 0.259 µM (active) |  |
| Cc1ccc(N=c2c([N+](=O)[O-])nn(-c3ccccc3)n2O)c(C)c1 | 1.03 µM (active) |  |
| COc1cc2sc3cc(NCCCN4CCOCC4)ccc3c(=O)c2cc1OC | 5.16 µM (active) |  |
| COc1ccc(-c2cc3nc[nH]c(=O)c3s2)cc1 | 4.6 µM (active) |  |
| Fc1cc2[nH]cnc2cc1Cl |  | -8.27% (inactive) |
| COc1ccc2oc(=Nc3ccccc3)c(-c3nc4ccccc4[nH]3)cc2c1 | 4.1 µM (active) |  |
| COC(=O)Nc1nc2ccc(C(=O)c3cccs3)cc2[nH]1 | 0.23 µM (active) |  |
| COC(=O)c1ccc(Cn2cc(C(F)(F)F)cc([N+](=O)[O-])c2=O)cc1 | 4.1 µM (active) |  |
| O=C(Nc1ccc2[nH]ccc2c1)c1ccccc1 | 2.05 µM (active) |  |
| COCCn1c(C)cc(/C=C2/SC(=O)N(C(C)C(=O)OC)C2=O)c1C (centres undefined) | 5.79 µM (active) |  |
| CCCSc1nc2c(c(=O)n1CC)SC(C)C2 (centres undefined) |  | -12.4% (inactive) |
| CCN(CC)CCCC(C)Nc1c2ccc(Cl)cc2nc2ccc(OC)cc12 (centres undefined) | 0.13 µM (active) |  |
| O=[N+]([O-])c1cccc(COc2ccccc2CN2CCCC2)c1 |  | -3.87% (inactive) |
| Cc1cccc(NC(=O)c2ccc([N+](=O)[O-])s2)n1 | 3.65 µM (active) |  |
| COc1ccc(CNC(=O)COc2cccnc2[N+](=O)[O-])cc1 | 6.5 µM (active) |  |
| Cc1cc(C(=O)COc2cccnc2[N+](=O)[O-])c(C)n1Cc1cccs1 | 1.03 µM (active) |  |
| CCN(C(=O)N(CC)c1ccccc1)c1ccccc1 |  | -33.4% (inactive) |

| SMILES | Potency | activity change, negative = killing |
| --- | --- | --- |
| O=C(O)c1cc(Cl)c(Cl)cc1C(=O)N1CCCC1 |  | -0.809% (inactive) |
| O=C(CCN=C1NS(=O)(=O)c2ccccc21)OCC(=O)c1ccc(F)c(F)c1 |  | 5.94% (inactive) |
| O=C(Nc1ccc2oc(-c3ccccc3F)nc2c1)c1ccc([N+](=O)[O-])o1 | 0.818 µM (active) |  |
| O=C(NCC1CCN(Cc2ccccc2F)CC1)Nc1ccccc1F |  | -18% (inactive) |
| O=C1CC(SC(=Nc2ccccc2)Nc2ccccc2)C(=O)N1c1cccc2ccccc12 (centres undefined) |  | 8.54% (inactive) |
| CCOC(=O)C1CCN(c2c([N+](=O)[O-])c(C(Cl)Cl)nn2-c2ccccc2)CC1 | 2.9 µM (active) |  |
| CC(C)CC(=O)NC(=S)NNC(=O)c1ccc([N+](=O)[O-])cc1 | 1.3 µM (active) |  |
| Cc1nn(CCCC(=O)Nc2c(F)cc(F)cc2Br)c(C)c1[N+](=O)[O-] |  | -0.27% (inactive) |
| CC(=O)Nc1ccc(NC(=O)c2c([N+](=O)[O-])cnn2C)cc1 | 1.3 µM (active) |  |
| COC(=O)C1=C(C)N(C)C(=O)NC1c1ccc([N+](=O)[O-])o1 (centres undefined) | 0.46 µM (active) |  |
| Cc1ncc([N+](=O)[O-])n1CCOC(=O)C12CC3CC(CC(C3)C1)C2 | 1.3 µM (active) |  |
| NNC(=O)c1cccc(Cn2cc(Br)c([N+](=O)[O-])n2)c1 | 1.16 µM (active) |  |
| COCCn1c(C)cc(/C=C2\NC(=S)N(C)C2=O)c1C |  | -34.6% (inactive) |
| CN(C(=O)c1cccc(NC(=O)Cc2ccc(NC(=O)C3CCN(C(=O)c4ccccc4)CC3)cc2)c1)C1CC1 |  | 4.59% (inactive) |
| Cc1nnc(N/N=C/c2cccs2)[nH]c1=O |  | 0.18% (inactive) |
| O=C(CNC(=O)Cc1ccccc1)N=Nc1c(O)[nH]c2ccc(Br)cc12 |  | -12.8% (inactive) |
| CC(C)(C)[C@H](N)C(=O)N[C@H]1CCC2C3CC=C4C[C@@H](O)CC[C@]4(C)C3CC[C@@]21C (some centres undefined) | 2.9 µM (active) |  |
| Cc1cc(C)c2nc(NC(=O)c3ccc([N+](=O)[O-])o3)sc2c1 | 1.16 µM (active) |  |
| O=C(NCC(c1ccc(F)cc1)N1CCOCC1)c1ccc([N+](=O)[O-])o1 (centres undefined) | 1.3 µM (active) |  |
| Cc1cc(C)cc(N=c2c([N+](=O)[O-])nn(-c3ccc4c(c3)OCCO4)n2O)c1 | 0.729 µM (active) |  |
| O=C(COc1cccnc1[N+](=O)[O-])Nc1c(Cl)cccc1Cl | 3.26 µM (active) |  |
| CCOC(=O)N1CCN(C(=O)c2cc(-c3ccc(OCC)cc3)nc3ccccc23)CC1 | 2.9 µM (active) |  |
| CCC1=C(OC(=O)N(CC)CC)N2C(=O)OC(=NCC(=O)OC)[C@]2(C)[C@H]2C1=CC[C@H]1C(=O)N(CC)C(=O)[C@H]12 |  | -6.74% (inactive) |

| SMILES | Potency | activity change, negative = killing |
| --- | --- | --- |
| CN=c1scc(-c2ccccc2F)n1/N=C(\C)c1cccnc1 | 4.1 µM (active) |  |
| O=C(CCN1C(=O)c2ccccc2C1=O)Nc1ccccc1C(F)(F)F |  | 21% (inactive) |
| Cc1c[n+]([O-])ccc1[N+](=O)[O-] | 1.3 µM (active) |  |
| Cc1ccc(OCC(=O)Nc2ccc(C)c(F)c2)c([N+](=O)[O-])n1 | 5.79 µM (active) |  |
| N/C(=N\N=Cc1ccc2c(c1)OCO2)NN=Cc1ccc2c(c1)OCO2 | 4.1 µM (active) |  |
| O=C(Nc1ccc(C(=O)O)cc1)/C(=C\C=C\c1ccccc1)NC(=O)c1ccccc1Cl | 6.5 µM (active) |  |
| O=C(Nc1ccc(Br)cn1)c1ccc([N+](=O)[O-])o1 | 1.63 µM (active) |  |
| c1cc(-c2cc3cc(N4CCOCC4)ccc3o2)cs1 | 2.05 µM (active) |  |
| Nc1c(Cl)cc(C2=NCCn3c2c2ccc(C(F)(F)F)cc2[n+]3[O-])cc1Cl | 0.163 µM (active) |  |
| N#Cc1c(N2CCN(c3ccc([N+](=O)[O-])cc3)CC2)[n+](=O)c2ccc(Cl)cc2n1[O-] | 1.3 µM (active) |  |
| O=C(Nc1nc2c(F)cccc2s1)c1ccc([N+](=O)[O-])o1 | 1.03 µM (active) |  |
| CC1CCCN(C(=O)c2ccc([N+](=O)[O-])o2)C1 (centres undefined) | 5.16 µM (active) |  |
| Cc1ccc(N=Nc2c(O)ccc3n[nH]nc23)cc1 | 3.65 µM (active) |  |
| CC1S/C(=C(\C#N)C(N)=O)N(c2ccc(F)cc2)C1=O (centres undefined) |  | 1.62% (inactive) |
| CC(C)(C)c1cc(C(=O)N/N=C/c2ccc([N+](=O)[O-])s2)n[nH]1 | 3.65 µM (active) |  |
| CCOC(=O)/C=C/[C@H]1CCc2cccc(Cl)c2O1 |  | -22.7% (inactive) |
| COc1ccccc1C(=O)NC(=O)OCCn1c(C)cnc1[N+](=O)[O-] | 0.579 µM (active) |  |
| O=C(CNc1cccc([N+](=O)[O-])c1)N/N=C/c1ccc([N+](=O)[O-])o1 | 0.516 µM (active) |  |
| O=C(COc1ccccc1)N/N=C/c1ccc([N+](=O)[O-])o1 | 0.46 µM (active) |  |
| Cc1cccc(NC(=O)c2ccc([N+](=O)[O-])s2)c1C | 3.26 µM (active) |  |
| CCN(CC)S(=O)(=O)c1ccc(N2CCCC2)c(NC(=O)c2ccc([N+](=O)[O-])o2)c1 | 1.45 µM (active) |  |
| CC(Oc1ccccc1)C(=O)Nc1nnc(S(=O)(=O)N2CCCCCC2)s1 (centres undefined) | 5.16 µM (active) |  |
| O=C(N/N=C/c1ccc([N+](=O)[O-])o1)c1cn(-c2ccccc2)nc1-c1ccc(Cl)cc1 | 1.03 µM (active) |  |

| SMILES | Potency | activity change, negative = killing |
| --- | --- | --- |
| O=C(Nc1nnc(SCC(=O)N2CCOCC2)s1)c1ccccc1 | 5.16 µM (active) |  |
| COc1ccc2oc(C(=O)OC(C)C(=O)NCc3ccccc3)c(C)c2c1 (centres undefined) |  | -21.9% (inactive) |
| Cc1cc([N+](=O)[O-])nn1Cc1noc(C(=O)NCc2ccc3c(c2)OCO3)n1 |  | -30.3% (inactive) |
| COc1ccc2c3n([n+]([O-])c2c1)CCN=C3c1cc(Cl)c(N)c(Cl)c1 | 0.183 µM (active) |  |
| O=C(NCc1cccnc1)c1ccc([N+](=O)[O-])o1 | 1.16 µM (active) |  |
| COC(=O)[C@]1(C)N[C@H](CN(C)S(=O)(=O)c2ccc(-c3ccccc3)cc2)[C@@H]2C(=O)N(Cc3ccccc3)C(=O)[C@@H]21 |  | -4.41% (inactive) |
| CN(C)C(=O)CCc1ccc2c3c([nH]c2c1)[C@]1(CCC2CCCC2)[C@@H](C(=O)N2CCOCC2)C[C@H](CC(=O)NCCN2CCOCC2)C(=O)N1CC3 |  | -13.7% (inactive) |
| O=C1C2C3C=CC(C3)C2C(=O)N1Nc1ccc([N+](=O)[O-])cc1[N+](=O)[O-] (centres undefined) | 4.1 µM (active) |  |
| Cc1cc(N2CCN(C)CC2)nc2ccc(NC(=S)N3CCN(c4cccc(Cl)c4)CC3)cc12 | 1.16 µM (active) |  |
| CC(OC(=O)c1ccc([N+](=O)[O-])s1)C(=O)NC1CCCCC1C (centres undefined) | 3.65 µM (active) |  |
| CCC(=O)Nc1nc(-c2cc([N+](=O)[O-])cs2)cs1 | 1.3 µM (active) |  |
| Cc1ccc(/C=C/C(=O)NCC2COc3ccccc3O2)o1 (centres undefined) |  | -42.4% (inactive) |
| CC(=O)c1cc(N2CCOCC2)ccc1[N+](=O)[O-] | 1.83 µM (active) |  |
| Cc1nc2ccccn2c1C(=O)N/N=C/c1ccc([N+](=O)[O-])o1 | 1.83 µM (active) |  |
| Cc1ccc2nccnc2c1 | 1.3 µM (active) |  |
| O=C(c1ccc([N+](=O)[O-])o1)N1CCc2ccccc21 | 1.3 µM (active) |  |
| O=C(Nc1cccc(NC(=O)c2cccs2)c1)c1ccc([N+](=O)[O-])o1 | 0.729 µM (active) |  |
| Cc1nc2c(o1)C(=O)c1ccccc1C2=Nc1ccccc1 | 6.5 µM (active) |  |
| COc1ccc(CCNc2oc(COc3ccc(Br)cc3)nc2C#N)cc1OC |  | -29.8% (inactive) |
| O=C(NCCO)c1ccc2c3n(nc2c1)-c1ccccc1CO3 | 3.26 µM (active) |  |
